ZTA DNA inh = ZTA (EBV) inhibition in EBNA-1 counter-screen; P03206; AID 2234; ZTA-DNA binding, fluorescence polarization; actives 0.15% (n = 320,000); inhibition, % at 11 µM; in the data active = inhibition above about 33%
MEX-5 binding = C. elegans MEX-5 TCR-2 RNA binding activity; MEX-5/FITC-TCR2 RNA binding, fluorescence polarization; stronger effect = lower value; actives 0.38% (n = 300,000); Q9XUB2; AID 1832; activity score (negative = inhibition of binding), % at 10 µM;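 active = inhibition past about -25% in most replicates, and total fluorescence under double the plate's negative control median, limit read from the data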;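 note: 0% = DMSO and -100% = 5 µM competing unlabeled TCR2 RNA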
Target sequence (Q9XUB2 whole entry, looked up): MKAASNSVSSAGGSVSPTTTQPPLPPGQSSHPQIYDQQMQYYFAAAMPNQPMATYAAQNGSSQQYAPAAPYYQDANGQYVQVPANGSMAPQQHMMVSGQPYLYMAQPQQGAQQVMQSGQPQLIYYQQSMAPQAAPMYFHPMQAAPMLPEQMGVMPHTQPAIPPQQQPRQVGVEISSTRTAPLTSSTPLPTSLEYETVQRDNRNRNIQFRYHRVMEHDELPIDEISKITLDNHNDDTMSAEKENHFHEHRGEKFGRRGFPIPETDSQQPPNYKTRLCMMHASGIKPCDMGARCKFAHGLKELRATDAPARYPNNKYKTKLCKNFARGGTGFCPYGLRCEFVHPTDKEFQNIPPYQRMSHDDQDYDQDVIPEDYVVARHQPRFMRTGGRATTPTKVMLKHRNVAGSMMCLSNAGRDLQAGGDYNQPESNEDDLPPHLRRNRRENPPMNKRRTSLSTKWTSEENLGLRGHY
EBV gp42 block = blocks Epstein-Barr virus glycoprotein 42 binding; Q1HVG2; Fluorescence polarization binding assay, mP read-out; inhibition, % (tested at 21.74 µM); actives 0.42% (n = 220,000); AID 1085; in the data active = inhibition above about 50%
EBNA-1 inhibitor = blocks EBNA-1 binding to DNA; inhibition, % at 14.8 µM; EBNA-1 DNA binding, fluorescence polarization; actives 0.34% (n = 300,000); AID 1950; in the data active = inhibition above about 28%
EBNA-1 confirm = EBNA-1 (EBV) inhibition, confirmation | shares compounds with EBNA-1 inhibitor | Recombinant EBNA-1 DBD, Cy5-DNA fluorescence polarization | actives 35% (n = 830) | AID 2292 | inhibition, % at 14.8 µM;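 active = mean inhibition across replicates above a set limit taken from the earlier primary screen, cut at about 28% in these data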;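 note: plate controls were EBNA-1 protein with DMSO for no effect and wells lacking EBNA-1 for full effect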
ZTA DNA inh trip = blocks Epstein-Barr virus ZTA in triplicate, EBNA-1 counter-screen. AID 2328. shares compounds with EBNA-1 inhibitor. inhibition, % at 11.1 µM. 830 tested, under 10 active. Zta-ZRE DNA binding, Cy5 fluorescence polarization;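 active = mean inhibition over triplicates above a set limit taken from the primary EBNA-1 screen, cut at about 37% in these data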;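 note: purified full length Zta protein with Cy5 labeled ZRE DNA probe; 0% = Zta with DMSO and 100% = wells lacking Zta protein; inhibitors lower polarization by freeing the labeled DNA probe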
Active calls of the source: *; . = no result given. This is a sample that favours compounds with a hit; in the whole collection about 1% have one here.

SMILES	ZTA DNA inh	MEX-5 binding	EBV gp42 block	EBNA-1 inhibitor	EBNA-1 confirm	ZTA DNA inh trip
COc1ccc(NC(=O)c2sc3nc(Cc4ccccc4)cc(C(F)(F)F)c3c2N)cc1OC	11	1	-19	3	.	.
CCC(=O)Nc1cccc(-c2nc3ccc(C)cc3o2)c1	-20	0	.	-8	.	.
O=C(Nc1ccc(F)cc1)Nc1ccccc1F	-2	1	6	4	.	.
CCc1ccc(/C=C2/C(=O)N(c3ccccc3)C(=S)N2CC(=O)OC)s1	8	-3	-27	41*	21	1
COc1ccc(S(=O)(=O)N2CCOC23CCN(S(=O)(=O)c2cc(F)ccc2F)CC3)cc1	-3	1	.	-8	.	.
COCCNC(=O)Cn1nc(-c2ccccc2F)ccc1=O	.	2	.	.	.	.
Cc1ccc(/C=C/C(=O)c2c(C)cc(C)[nH]c2=O)cc1	7	2	0	2	.	.
Cc1cccc(COC(=O)Nc2ccc(NC(=O)c3ccccc3Cl)cc2)c1	-13	3	.	48*	5	-5
CC1CCCCC1NC(=O)C1CCC(CNS(=O)(=O)c2ccccc2)CC1 (stereo not given)	-3	-1	.	31*	9	6
NS(=O)(=O)c1ccc(NC(=O)c2ccc(COc3ccccc3)o2)cc1	3	-1	-5	39*	20	-2
N#Cc1ccsc1NC(=O)COC(=O)c1cc2ccccc2cc1O	8	-4	-15	48*	14	5
CN1CCN(c2nc(-c3ccccn3)nc3ccccc23)CC1	-6	-1	-8	63*	5	-2
Cc1cccc(NC(=O)CSc2ccc(-c3cccs3)nn2)c1C	10	-1	-2	29*	16	3
O=C(COC(=O)c1cc(Br)ccc1O)Nc1ccc2c(c1)OCCO2	6	0	.	49*	22	1
COc1ccc(-c2ccc(C#N)c(SCC(=O)NCc3ccco3)n2)cc1OC	-6	-3	-16	45*	41*	0
COc1ccc(-c2cc(C(=O)Nc3c(C)nn(Cc4ccccc4)c3C)no2)cc1	-11	-1	-18	14	.	.
COc1ccc(O)c(/C=N/NC(=O)CCC(=O)Nc2ccc(C)cc2)c1	10	-1	.	50*	0	6
CC1=NN(c2ccccc2)C(=O)/C1=C/C=C/c1ccccc1	19	3	-8	1	.	.
Cc1ccc(NC(=O)CCCN2C(=O)c3cccc4cccc(c34)C2=O)cc1	12	1	-4	55*	9	8
CCOc1ccc(CCNC(=O)COC(=O)COc2ccccc2C)cc1OCC	-3	-2	.	10	.	.
CCCOc1cccc(-c2nnc(N)s2)c1	-10	3	-24	33*	-6	5
CCOC(=O)[C@H]1[C@H]2COc3ccc(Cl)cc3[C@@H]2N2C(=O)c3ccc(Cl)cc3NC(=O)[C@@]12C	-2	.	.	77*	82*	13
CC12CCC(=O)N1C(C(=O)N1CCN(c3cccc(Cl)c3)CC1)CS2 (stereo not given)	2	.	.	.	.	.
CC(C(=O)NCCCc1ccccc1)n1cccc1C(=O)c1ccccc1 (stereo not given)	-2	2	.	-14	.	.
Cc1cccc(NS(=O)(=O)c2ccc(C(=O)N3CCC3)cc2)c1C	-11	1	.	2	.	.
SMILES	ZTA DNA inh	MEX-5 binding	EBV gp42 block	EBNA-1 inhibitor	EBNA-1 confirm	ZTA DNA inh trip
Cc1ccc(NC(=O)CN2C(=O)NC(Cc3c[nH]c4ccccc34)C2=O)cc1 (stereo not given)	4	.	.	.	.	.
Cc1cc2cc(CNC(=O)c3ccc(S(=O)(=O)N4CCCC4)cc3)ccc2n1C	2	1	-5	33*	-8	24
COc1cccc(-n2cc(C(=O)NCCCOC(C)C)c3ccccc3c2=O)c1	-14	0	.	-6	.	.
COc1cccc(OC)c1C(=O)Nc1nc2cc3c(cc2s1)OCO3	-3	2	-7	33*	60*	7
CC(C)CNC(=O)C1Nc2ccccc2C2C=CCC12 (stereo not given)	7	2	.	0	.	.
COc1ccc(-n2nnnc2SCC(=O)c2ccc3c(c2)OCCO3)cc1	-7	2	-19	28*	25	15
CCOC(=O)c1cc2cc(CC(=O)c3ccc(OCC)cc3O)ccc2o1	-9	4	-6	28*	30*	9
